Tgondii IFNg = T. gondii growth inhibition with IFN-gamma, primary screen, cell-based. Toxoplasma gondii growth in IFN-gamma-treated host cells; stronger effect = lower value. activity change, negative = inhibition, % (concentration not given with the values). 69,000 compounds, 3.8% hits; in the data active = activity change below about -70%, passing the limit was not always enough;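 note: host cells are HeLa cells infected with Toxoplasma gondii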
* = called active by the depositor; i = inactive; ! = not confirmed by another sample. This is one part of a sample in which hits are shown more often than they occur.

SMILES | Tgondii IFNg
Cc1ccc2c(n1)N(CCN(C)C)CCN(C(=O)c1ccno1)C2 | 49.4
CCCC(=O)Nc1ccc2c(c1)C(=O)N(C)C[C@@H](OC)[C@H](C)CN(Cc1cc(-c3ccccc3)on1)[C@H](C)CO2 | -80.7*
CN1C2CCC1CC(OC(=O)c1c[nH]c3ccccc13)C2 (stereo not drawn) | 11.7
COc1ccc(Cc2nc3ccccc3n2CCCOc2ccccc2OC)cc1OC | -97.4*
CC(C)C[C@H](NC(=O)[C@@H](O)[C@H](N)Cc1ccccc1)C(=O)O | 10.1
O=C(c1ccccc1)N1CCc2c([nH]c3ccccc23)C1c1ccc(F)cc1 (stereo not drawn) | -85.5*
COc1ccc(CN2CCCC(c3onc4c3CC(C)CC4)C2)c(O)c1 (stereo not drawn) | -63.9
CCOC(=O)c1[nH]c(C)c(CN(C(=O)c2cc3ccc(OC)cc3[nH]2)C2CCCCC2)c1C | i
Nc1nc2ccc(Cl)cc2c2nc(-c3ccco3)nn12 | 7.5
COc1ccc2c3c(n(C)c2c1)[C@H](CO)N(CC1CCOCC1)CC31CN(Cc2nccs2)C1 | 3.5
COc1cc(C(=O)NC(C)c2n[nH]c(C)n2)c2ccccc2n1 (stereo not drawn) | -34.3
O=C(Nc1ccccc1)OCc1cccc(COC(=O)Nc2ccccc2)c1F | -82.3*
Cc1ccc(S(=O)(=O)N(C)C[C@H]2Oc3cc(C#CC4CCCC4)ccc3S(=O)(=O)N([C@@H](C)CO)C[C@H]2C)cc1 | -131.8*
COC(=O)CCN(C(=O)c1cc(OC)c(OC)c(OC)c1)c1ccccn1 | 9.0
CCOc1ccc(NC(=O)c2nc(Nc3ccc(Cl)cc3)c3ccccc3n2)cc1 | 1.3
COc1cccc(S(=O)(=O)Nc2ccc3c(c2)C(=O)N(C)C[C@@H](OC)[C@H](C)CN(Cc2ccccc2F)[C@H](C)CO3)c1 | -97.2*
CC(C)CC(=O)Nc1ccc(S(=O)(=O)N2CCC3(CC2)Nc2ccccc2-n2cccc23)cc1 | 1.5
COCCNC(=O)C[C@@H]1COC[C@@H]2CN(c3ccc(C)nn3)C[C@@H]21 | -8.7
Cc1cccc(S(=O)(=O)N2CCC(C(=O)NCCc3csc(C)n3)CC2)c1 | 24.4
CCN(CC)c1ncnc2c1cnn2CC(=O)NCc1ccc(F)c(Cl)c1 | -27.5
Cc1ccc(CC(CC(=O)NCCc2ccc3c(c2)OCO3)C(=O)O)cc1 (stereo not drawn) | -2.0
OC[C@H]1[C@H](c2ccc(C#Cc3ccccc3F)cc2)[C@@H]2CN(CC3CCOCC3)CCCCN12 | -52.5
O=C(Nc1ccccc1)[C@@H]1CCS(=O)(=O)[C@H]2CN(Cc3ccc(F)cc3)C[C@@H]12 | -5.9
COc1cccc(F)c1-c1c(-c2ccccc2)ncn1CC(O)c1ccccc1 (stereo not drawn) | -4.9
Cc1cccc2c(C(=O)N(C)C(C)C)cc(-c3cnc(-c4cccnc4)nc3)nc12 | 68.1
SMILES | Tgondii IFNg
CCOc1ccccc1-c1nc(CN(c2ccc(OC)cc2)S(=O)(=O)c2ccc(C)cc2)c(C)o1 | -18.8
Cc1cccc(-c2nc(CCNC(=O)c3ccco3)cs2)c1 | 497.1
COc1ccc2c3c([nH]c2c1)[C@@H](CO)N(S(=O)(=O)c1ccc(C)cc1)CC31CCN(Cc2nccs2)CC1 | -48.8
O=C(NCc1ccccn1)c1cc(NCC[C@@H]2C[C@@H]3C=C[C@H]2C3)ccn1 | -64.9
CC(=O)N(C)Cc1nc2ccccc2n1CCCCOc1ccccc1Cl | -39.8
Cc1ccc(CN2CCOCC3(CCN(Cc4nccn4C)C3)C2)s1 (stereo not drawn) | 52.4
CN(Cc1cn[nH]c1C(C)(C)C)Cc1n[nH]c2c1CCCC2 | 12.8
COc1ccc(-c2nc3c(s2)CN(C(=O)Nc2cc(C)ccc2C)CC3)cc1OC | 21.4
CCCCCCCCCCC[C@@H](C[C@@H]1OC(=O)[C@H]1CCCCCC)OC(=O)[C@H](CC(C)C)NC=O | -82.3*
Nc1c(-c2ccc(F)cc2)nc2cnccn12 | 40.3
CC(C)CCNC(=O)c1nc(Nc2ccccc2)c2ccccc2n1 | -46.5
O=C1CN(C(=O)CSc2nc(C3CCCCC3)nc3ccccc23)c2ccccc2N1 | -97.8*
COC(=O)Nc1ccc(S(=O)(=O)N2CCCCC2)cc1 | 24.8
CO[C@H]1COC[C@@H]1n1cnc(-c2ccccc2)c1-c1ccc2occc2c1 | -77.8*
Nc1cccc(C(=O)O)c1 | 2.7
C[C@@H]1CN([C@H](C)CO)C(=O)c2cc(C3=CCCCC3)cnc2O[C@H]1CN(C)S(=O)(=O)c1cn(C)cn1 | 162.6
Cc1ccc(S(=O)(=O)N2CCC(C(=O)N[C@@H](C)C(=O)NC3CCS(=O)(=O)C3)CC2)cc1 (stereo partly drawn) | -19.2
CN1CCN(c2ncccc2CNC(=O)COCC2CCCO2)CC1 (stereo not drawn) | -2.9
C[C@@H]1CCCCO[C@H](CN(C)S(=O)(=O)c2ccc(Cl)cc2)[C@@H](C)CN([C@@H](C)CO)C(=O)c2cc(NC(=O)Nc3ccc(C(F)(F)F)cc3)ccc2O1 | -20.5
CC(=O)Nc1ncc(S(=O)(=O)Nc2ccc3c(c2)N(C)C(=O)CO3)s1 | 8.3
COc1ccc(CCN2CCC(Nc3nc4ccccc4n3Cc3ccc(F)cc3)CC2)cc1 | -92.5*!
O=S(=O)(NCCc1csc(-c2ccc(Cl)cc2)n1)c1ccc(F)cc1F | -11.4
CC(C)C(=O)N1CCC2(CC1)COCCN2CCN(C)C | -1.5
CCOc1ccccc1NC(=O)c1c(O)c2cccnc2n(-c2ccc(F)cc2)c1=O | 65.0
CC(=O)NCc1cnc(C2CCCN2CC(=O)Nc2nccs2)cc1C(F)(F)F (stereo not drawn) | -11.9
CCc1nc2cc(NC(=O)COc3ccc4nsnc4c3)ccc2n1C | 19.2
COc1ccc2c3c([nH]c2c1)[C@H](CO)N(C(=O)CN(C)C)CC31CN(C(=O)c2cccnc2)C1 | 19.2
COc1ccc(NC(=O)Nc2ccc(-c3nc(-c4ccc(C)cc4)co3)cc2)cc1 | 53.4
CCCCCS(=O)(=O)CCCCCCCCCCn1c(-c2ccc(O)cc2)c(C)c2cc(O)ccc21 | -78.7*
